Sampled rows, rich in hits. Any-hit rate of the full collection: about 5.7%.
hgDAF-12 ag: activates the H. glycines DAF-12 receptor ligand-binding domain; hit rate 1.8% among 370,000; activation, % at 6.8 µM; HEK293 GAL4-hgDAF12 UAS-luciferase reporter, agonist luminescence; normalized to butyrate control; AID 687014;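 active means activation above a cutoff set at the mean of all screened compounds plus 3 SD, cut at about 10% in these data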
hcDAF12 agonist: H. contortus DAF-12 activation, primary screen. AID 652067. hit rate 1.4% among 370,000. activation, % at 6.8 µM. HEK293 hcDAF-12 lit1-tk-luc reporter, luminescence; 0% DMSO, 100% Δ7-dafachronic acid;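 active means activation above the mean of all tested compounds plus 3 SD, cut at about 5.5% in these data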
DAX1 inh-1: DAX1 (NR0B1) inhibition, primary screen; HEK293T StAR-luciferase reporter, SF-1/DAX-1 repression relief; hit rate 1.1% among 370,000; inhibition, % at 6.8 µM;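 active means inhibition above the mean over all tested compounds plus 3 SD, cut at about 3.6% in these data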;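 further: higher inhibition means more luminescence from relief of DAX-1 repression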
AHR act: activators of human aryl hydrocarbon receptor; P35869; hit rate 2.5% among 320,000; activation, % at 5 µM; AID 2796; AHR-responsive luciferase reporter cells, luminescence; in the data active means activation above about 47%
ssDAF-12 act: activates DAF-12 receptor from parasite S. stercoralis; HEK293 ssDAF-12/GRIP1 lit1-tk-luc reporter, luminescence; % of 3 µM dafachronic acid response; hit rate 1% among 370,000; activation, % at 6.8 µM;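 active means activation above the mean over all tested compounds plus 3 SD, cut at about 0.9% in these data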
DAX1 inh-2: inhibits human nuclear receptor DAX1; AID 504766; inhibition, % at 6.75 µM; hit rate 0.99% among 340,000; HEK293 Gal4-DAX1 luciferase reporter, luminescence;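 active means inhibition above the mean over all tested compounds plus 3 SD, cut at about 4.2% in these data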;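 further: inhibition shows as a rise in luminescence from relieved DAX1 repression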
AHR act cf: human AHR activation, confirmation; shares compounds with AHR act; human cells, AHR-responsive luciferase reporter, luminescence; activation, % at 9 µM; hit rate 87% among 2,300; AID 2845; in the data active means activation above about 49%;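 further: HepG2 hepatoma cells carrying a DRE-driven firefly luciferase reporter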
PXR counter: PXR activation, counter-screen for AHR activators; shares compounds with AHR act; cell-based PXR reporter, luciferase luminescence; activation, % at 11.6 µM; hit rate 88% among 2,300; AID 434939; in the data active means activation above about 11%;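 further: human hepatoma DPX-2 cells expressing full-length human PXR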
Numbers stand for hits; - = inactive; . = not tested or not shown.

SMILES | hgDAF-12 ag | hcDAF12 agonist | DAX1 inh-1 | AHR act | ssDAF-12 act | DAX1 inh-2 | AHR act cf | PXR counter
CSCC[C@@H](C(=O)Nc1ccc2c(c1)OCCO2)N1Cc2ccccc2C1=O | - | - | - | - | - | - | . | .
O=C(c1ccc(S(=O)(=O)Nc2ccccc2F)cc1)N1CCN(c2ccccn2)CC1 | - | - | - | - | - | - | . | .
O=C(N/N=C/c1ccc(-c2ccccc2[N+](=O)[O-])o1)c1cncc(Br)c1 | - | - | - | 83 | - | - | 76 | .
CN(C)c1cc(-c2ccc(Br)cc2)oc(=O)c1Cl | - | - | - | 85.2 | - | . | 70.0 | 22.2
Cc1ccc(/C=N\NC(=O)Cc2noc3ccccc23)cc1 | - | - | - | - | - | - | . | .
O=C(O)c1ccc(N/N=C/C=C/c2ccccc2[N+](=O)[O-])cc1 | 11.9 | - | - | - | 3.6 | - | . | .
Cc1cccc(-c2cccc3[nH]c4c(c23)CCN2C(=O)[C@H]3[C@H](C)ON(C)[C@H]3C[C@@H]42)c1 | - | - | - | . | - | . | . | .
S=C(NNc1ccc2ccccc2c1)NC1CCCCC1 | - | - | - | 108 | - | - | 90 | 99
C/C(O)=C(\N=Nc1cc(C)ccc1O)C(N)=O | - | - | - | 52 | - | . | . | .
Cc1ccc(S(=O)(=O)Nc2cccc(-c3ccc(N4CCCCCC4)nn3)c2)cc1C | - | - | - | - | - | - | . | .
Cc1nc2cncc(Br)c2n1C | - | - | - | 81 | - | - | - | 24
Cc1nc(-c2ccc(NC(=O)C3CC3)cc2)cs1 | - | - | - | - | - | - | . | .
COc1cccc(-c2nc(C(N)=O)c3[nH]c(=O)n(-c4cccc(Cl)c4)c3n2)c1OC | - | - | - | 89 | - | - | 93 | 31
Cc1nc(SCc2nc3ccccc3[nH]2)c2oc3cc([N+](=O)[O-])ccc3c2n1 | - | - | - | - | - | - | . | .
Cc1ccc(Cc2c(-c3ccc(Cl)cc3)nc3ccc(Cl)cn23)cc1 | - | - | - | . | - | - | . | .
Cc1ccc2c(c1)CCCN2C(=O)Nc1ccc2c(c1)OCO2 | 12 | - | - | 106 | 1.6 | - | 96 | 83
CCNC(=S)N/N=C/c1sc(N2CCCCC2)nc1-c1cccs1 | - | - | - | - | - | - | . | .
CCOc1cc2nc(-c3ccc(OC)c(OC)c3)nc(N3CC(C)OC(C)C3)c2cc1OC (stereo unspecified) | . | . | . | 83 | . | . | 96 | 16
O=C(Nc1ccccc1)C1CCCCC1 | - | - | - | - | - | - | . | .
O=Nc1c(O)c2ccccc2c2ccccc12 | - | - | - | - | - | - | . | .
C[C@H](O)[C@@H]1CN2CCc3ccc(-c4ccc5c(c4)OCO5)cc3[C@@H]2C[C@@H]1N(C)Cc1cc(Cl)cc(Cl)c1 | - | - | - | . | - | . | . | .
Cn1ccc2cc(S(=O)(=O)N3CCN(S(=O)(=O)c4c(F)cccc4F)CC3)ccc21 | - | - | . | . | - | . | . | .
Cn1c2c(c(=O)n(C)c1=O)[C@@]1(C(=O)Nc3ccccc31)C(C#N)=C(N)O2 | - | - | - | - | - | - | . | .
NC(=S)N/N=C/c1ccc(-c2ccccc2)o1 | - | - | - | 93 | - | - | - | 21
Cc1ccc(Nc2ncc3c(n2)CC(C)(C)CC3=O)cc1 | 12.6 | - | - | - | - | 6.0 | . | .
SMILES | hgDAF-12 ag | hcDAF12 agonist | DAX1 inh-1 | AHR act | ssDAF-12 act | DAX1 inh-2 | AHR act cf | PXR counter
COc1ccccc1C(=O)NCCN1CCCC1 | - | - | - | . | - | - | . | .
CCn1c(SCc2ccccc2Cl)nc2ccccc21 | - | - | - | - | - | - | . | .
Cc1ccc(CSc2nc3ccccc3cc2C=O)cc1 | - | - | - | 82 | - | - | 72 | 15
C=CCn1c(O)c(N=NC(=S)Nc2ccccc2F)c2ccccc21 | - | - | - | 137 | - | - | 83 | 79
C=CCn1c(O)c(N=NC(=S)Nc2cccc(C)c2)c2ccccc21 | - | - | - | 123 | - | - | 78 | 59
COc1ccc(-c2cc(C(=O)N/N=C/C(C)=C\c3ccco3)[nH]n2)cc1 | - | - | - | . | - | . | . | .
CCOc1cc(/C=C/C(=O)OCC(=O)NCC2CCCO2)cc(Cl)c1OC (stereo unspecified) | - | - | - | - | - | - | . | .
Cn1cc(/C=C2/SC(=O)N(c3ccccc3)C2=O)c2ccccc21 | - | - | - | 100.6 | - | - | 86.9 | 16.6
Cc1cc(C)c2nc(NC(=O)C3CC(=O)N(Cc4ccco4)C3)sc2c1 (stereo unspecified) | - | - | - | - | - | - | . | .
CC(=O)Nc1ccc2c(c1)C(=Nc1ccccc1)c1ccccc1-2 | - | - | - | . | - | - | . | .
O=c1oc2ccccc2n1CCn1c2ccccc2c2nc3ccccc3nc21 | - | - | - | - | - | - | . | .
O=C(Nc1ccc(OC(F)(F)F)cc1)c1ccc2nccnc2c1 | - | - | - | 86 | - | - | 81 | 15
Nc1cccc(Nc2ncnc3ccccc23)c1 | - | - | - | 152 | - | - | 65 | .
COc1cc(NC(=O)c2csc(N)n2)cc(C(=O)Nc2cccc(C(F)(F)F)c2)c1 | - | - | - | 85.2 | - | - | 91.1 | 32.2
C=CCNC(=O)CCC(=O)NNc1nc2ccccc2c2nc(-c3ccccc3)nn12 | - | - | - | 100 | - | - | 61 | 13
NC(=O)C1(Nc2ccc(-c3ccc(Cl)cc3)cc2)CCCC1 | - | - | - | . | - | - | . | .
O=C(C(=O)N1CCC(CNS(=O)(=O)c2ccccc2OC(F)(F)F)CC1)c1cc2ccccc2o1 | - | - | - | . | - | . | . | .
Cc1cccc(-c2cc3nc(-c4ccccc4)cc(=O)n3[nH]2)c1 | - | - | - | 89.1 | - | 6.4 | 104.8 | 33.8
C#CCn1cc(/C=N/NC(=O)COc2cccc3cccnc23)c2ccccc21 | - | - | - | 103 | - | - | 63 | .
CN(C)C(=O)COc1ccc(S(=O)(=O)c2ccc(OCC(=O)N(C)C)cc2)cc1 | - | - | - | 102 | - | - | - | -
CN(C)C(CNC(=O)c1ccc2ccccc2n1)c1ccccc1 (stereo unspecified) | - | - | - | - | - | - | . | .
C=CCc1cccc(CNc2ccc(Br)cc2)c1O | - | - | - | 71 | - | - | . | .
Cc1cc(C)c(-c2cc(NC(=O)COC(=O)c3ccc(C#N)cc3)n(-c3ccccc3)n2)cc1C | - | - | - | 129 | - | - | 105 | 82
Cc1ccc(S(=O)(=O)N2CCCC2C(=O)N2CCN(c3ccccc3)CC2)cc1 (stereo unspecified) | - | - | - | . | - | . | . | .
O=C(CCN1CCc2ccccc2C1)Nc1ccc2c(c1)OCO2 | - | - | - | 83.9 | - | - | - | 50.7

Source: PubChem (The Scripps Research Institute Molecular Screening Center)
